The values below come from PubChem BioAssay.

SMILES strings stand for the structures. A number with no mark means an inactive call. The rule behind the calls is not given here.

The term inhibition denotes the change of the read-out against control, counted positive when it falls.

Sequence of Pantothenate synthetase (Mycobacterium tuberculosis (strain ATCC 25618 / H37Rv)) (P9WIL5 whole entry, looked up): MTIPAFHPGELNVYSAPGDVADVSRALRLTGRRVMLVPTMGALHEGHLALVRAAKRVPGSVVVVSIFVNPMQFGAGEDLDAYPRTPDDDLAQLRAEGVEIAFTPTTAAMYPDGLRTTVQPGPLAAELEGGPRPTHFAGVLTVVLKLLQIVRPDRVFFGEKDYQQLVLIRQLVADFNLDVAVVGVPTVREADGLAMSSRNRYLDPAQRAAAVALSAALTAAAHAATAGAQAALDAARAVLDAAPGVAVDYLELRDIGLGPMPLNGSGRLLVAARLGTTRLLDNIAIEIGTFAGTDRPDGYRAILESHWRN

This assay concerns the target Pantothenate synthetase (Mycobacterium tuberculosis (strain ATCC 25618 / H37Rv)) (UniProt P9WIL5). The experiment in a line: Recombinant Mtb pantothenate synthetase (PanC) inhibitors, coupled enzyme, confirmatory (AID 375).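 Note: 0% = full reaction with vehicle and 100% = no enzyme background.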 The following applies: coupled enzyme assay; at 10 µM, hits give high values.
Turning to `O=C(CCn1c(=S)[nH]c2cc3c(cc2c1=O)OCO3)N1CCN(C2CCCCC2)CC1`, the inhibition is 0%.
With `COCCn1c(-c2ccco2)nc2nc3ccccc3nc21`, the inhibition was 5%.
As for `COCCNC(=O)CSc1nc(-c2ccc(OC)c(OC)c2)cc(C(F)(F)F)n1`, the figure is 2%.
As for `COC(=O)c1ccc(COC(=O)c2c(C)nn(Cc3ccccc3Cl)c2Cl)o1`, the figure is 0%; as for `COc1ccc(S(=O)(=O)N2CCOCC2)cc1C(=O)Nc1cc(C)on1`, 0%; as for `c1cn(CC2(Cn3ccnc3)COC2)cn1`, 1%.
The value for `COc1ccc2[nH]c(=O)c(CNC3CCCCC3)cc2c1` was 0%; that for `Cc1cccc(NS(=O)(=O)c2cc(C(=O)OCC(=O)Nc3cc(C)on3)ccc2C)c1` was 0%; that for `CC(O)c1c(OCc2ccccc2)ncnc1OCc1ccccc1` (stereo not given) was 0%.
In the case of `COc1ccc(NC(=O)CSc2nc3c(c(=O)n2-c2ccc(F)cc2)SCC3)cc1`, the inhibition was 0%.
For the compound `COc1cccc(-n2c(SCC(=O)OC(C)C)nnc2-c2cccnc2)c1`, the inhibition is 2%.
As for `CCCn1c(=N)n(CCOc2ccc(OC)cc2)c2ccccc21`, the figure is 0%.
Turning to `Cc1ccccc1-c1nc(CN2CCC(C(=O)NC3CCN(Cc4ccccc4)CC3)CC2)c(C)o1`, the inhibition was 0%.
Regarding `C=CCc1ccccc1OCC(O)CN1CCN(Cc2ccc3c(c2)OCO3)CC1` (stereo not given), the inhibition is 5%.
In the case of `CCOC(=O)CSc1nc(C)c(C(=O)OCC)s1`, the inhibition is 0%.
The value for `COc1ccc(/C=N/O)cc1COc1ccc(NC(C)=O)cc1` was 1%; that for `CCOC(=O)N1CCN(C(=O)c2cnn(-c3ccccc3)c2NC(=O)c2ccccc2F)CC1` was 0%.
For `CCOC(=O)c1cc(NC(=O)SCC(=O)O)c(C)nc1C`, the inhibition is 0%.
As for `CCCCN(CC)CCCNC(=O)CS(=O)(=O)Cc1nc(-c2cccc(OC)c2)oc1C`, the figure is 0%; as for `COP(C)(=O)c1c(C)nn(-c2ccccc2)c1C` (stereo not given), 0%.
On to `COC(=O)C(NC(C)=O)(Nc1nc2ccc(S(C)(=O)=O)cc2s1)C(F)(F)F` (stereo not given), for which the inhibition was 0%.
Regarding `Cn1nnnc1SCC(=O)Nc1ccccc1C(=O)NCc1ccccc1`, the inhibition is 0%.
As for `COc1cc2c(cc1OC)C(/C(C#N)=N\O)=NC(C)(C)C2`, the figure is 2%; as for `CCS(=O)(=O)CCn1c([N+](=O)[O-])cnc1C`, 7%.
With `CS(=O)(=O)N1CCc2cc(C(=O)N3CCCCC3)ccc21`, the inhibition was 2%.
As for `COc1ccc(Nc2nc(Nc3ccc(OC)cc3)nc(-n3[nH]c(=O)c(C)c3C)n2)cc1`, the figure is 0%; as for `COc1cccc2c(=O)cc(C)n(CC(=O)Nc3ccc(C)c(C)c3)c12`, 0%.
`Cc1ccc(S(=O)(=O)NCC(=O)OCN2C(=O)c3ccccc3C2=O)cc1`: the inhibition is 4%.
The value for `Nc1ccc2[nH]ncc2c1` was 0%; that for `CCOc1ccc(N(CC(=O)NC2CCCC(C)C2C)S(=O)(=O)c2c(C)noc2C)cc1` (stereo not given) was 2%; that for `CCCN(CCC)C(=O)C(CCC(=O)O)NC(=O)c1ccccc1` (stereo not given) was 0%.
`COC(=O)c1[nH]c(C)c(/C(O)=C2\C(=O)C(=O)N(CCCN3CCOCC3)C2c2ccccn2)c1C` (stereo not given): the inhibition is 8%.
With `CCC1(NC(C)=O)CC2CC1CC2NC(C)=O` (stereo not given), the inhibition was 0%.
Take `Cn1c(C(=O)Nc2ccc3c(c2)OCO3)cc2c(=O)n(C)c3ccccc3c21`: the inhibition was 0%.
On to `CC1CCN(S(=O)(=O)c2ccc(S(=O)(=O)NCC(=O)C(C)(C)C)cc2)CC1`, for which the inhibition is 2%.
The value for `COC(=O)c1ccc(CSc2nc3c(cnn3-c3ccc(C)c(C)c3)c(=O)[nH]2)o1` was 3%; that for `O=C(CN1C(=O)CCSc2ccccc21)Nc1ccccc1` was 0%.
Turning to `O=C(c1cccnc1)N1CCc2ccccc21`, the inhibition was 3%.
The value for `C=CCOc1nc(N(C)C)nc(N(C)C)n1` was 7%; that for `COc1cc2c(cc1NC(=O)COC(=O)Cn1cnc3ccccc31)oc1ccccc12` was 0%.
